From PubChem BioAssay (Tox21)
Records with an inconclusive call do not appear. Calls of active or inactive are those of the source. Unless noted, calls follow the shape of the dose curve; as a rule, active = well fitted curve in the direction sought with a large enough effect in the repeat runs; inconclusive = weak or mixed curves; inactive = no such curve, though single readings can be large; an effect the other way counts as inactive or inconclusive.

Columns and labels:
[1] = qHTS assay to identify aromatase inhibitors - cell viability counter screen (AID 743084);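 also: cells stimulated with testosterone during compound exposure; nearly all actives have a fitted effect of over 55% in size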
[2] = target: Aryl hydrocarbon receptor (Homo sapiens) (UniProt P35869); experiment: qHTS assay to identify small molecule that activate the aryl hydrocarbon receptor (AhR) signaling pathway (AID 743085);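 also: HG2L7.5c1 human HepG2 liver cells with stably integrated DRE-driven firefly reporter; series mostly up to about 70 µM; nearly all actives have a fitted effect of over 15% in size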
Sequence of Aryl hydrocarbon receptor (Homo sapiens) (P35869 whole entry, looked up): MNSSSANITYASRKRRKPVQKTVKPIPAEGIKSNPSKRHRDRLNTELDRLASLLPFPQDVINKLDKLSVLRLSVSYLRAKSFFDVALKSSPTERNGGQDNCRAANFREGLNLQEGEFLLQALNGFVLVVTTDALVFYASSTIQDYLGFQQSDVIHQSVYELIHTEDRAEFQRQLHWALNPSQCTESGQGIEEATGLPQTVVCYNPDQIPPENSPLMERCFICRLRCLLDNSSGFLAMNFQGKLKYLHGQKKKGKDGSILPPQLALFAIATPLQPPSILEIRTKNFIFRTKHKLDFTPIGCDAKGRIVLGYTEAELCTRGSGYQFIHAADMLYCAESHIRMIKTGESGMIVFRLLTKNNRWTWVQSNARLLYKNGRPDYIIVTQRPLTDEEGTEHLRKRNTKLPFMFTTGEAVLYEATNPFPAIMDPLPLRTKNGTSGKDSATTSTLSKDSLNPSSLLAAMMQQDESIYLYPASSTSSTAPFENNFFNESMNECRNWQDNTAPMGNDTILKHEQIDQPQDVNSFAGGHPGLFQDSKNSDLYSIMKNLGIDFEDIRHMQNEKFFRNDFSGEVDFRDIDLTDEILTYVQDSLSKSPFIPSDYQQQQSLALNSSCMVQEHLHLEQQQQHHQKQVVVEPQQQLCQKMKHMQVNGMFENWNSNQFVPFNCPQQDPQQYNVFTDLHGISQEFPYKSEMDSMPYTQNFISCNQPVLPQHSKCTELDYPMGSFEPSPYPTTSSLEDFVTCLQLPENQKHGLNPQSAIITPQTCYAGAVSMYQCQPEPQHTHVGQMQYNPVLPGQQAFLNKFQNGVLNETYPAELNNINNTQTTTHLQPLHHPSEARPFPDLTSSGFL
Method in brief: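 HepG2 cells stably carrying a 20-DRE firefly luciferase reporter (HG2L7.5c1) treated with compound for 24 hr at 37C. Luciferase read by ONE-Glo luminescence, with CellTiter-Fluor viability read first.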

[3] = qHTS assay to identify small molecule that activate the aryl hydrocarbon receptor (AhR) signaling pathway - cell viability counter screen (AID 743086);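 also: HepG2 liver cells carrying the AhR DRE luciferase reporter; series mostly up to about 70 µM; nearly all actives have a fitted effect of over 45% in size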
Method in brief: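 HepG2-AhR-luc (HG2L7.5c1) cells, 4000/well, were preincubated 5 h at 37C, exposed to compound in qHTS format for 24 hr at 37C, then given CellTiter-Fluor for 30 min; viability was read as fluorescence in the reporter wells.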

[4] = target: Peroxisome proliferator-activated receptor gamma (Homo sapiens) (UniProt P37231); experiment: qHTS assay to identify small molecule antagonists of the peroxisome proliferator-activated receptor gamma (PPARg) signaling pathway (AID 743191; calls by dose curve; also: series mostly up to about 63 µM; nearly all actives have a fitted effect of over 30% in size)
Sequence of Peroxisome proliferator-activated receptor gamma (Homo sapiens) (P37231 whole entry, looked up): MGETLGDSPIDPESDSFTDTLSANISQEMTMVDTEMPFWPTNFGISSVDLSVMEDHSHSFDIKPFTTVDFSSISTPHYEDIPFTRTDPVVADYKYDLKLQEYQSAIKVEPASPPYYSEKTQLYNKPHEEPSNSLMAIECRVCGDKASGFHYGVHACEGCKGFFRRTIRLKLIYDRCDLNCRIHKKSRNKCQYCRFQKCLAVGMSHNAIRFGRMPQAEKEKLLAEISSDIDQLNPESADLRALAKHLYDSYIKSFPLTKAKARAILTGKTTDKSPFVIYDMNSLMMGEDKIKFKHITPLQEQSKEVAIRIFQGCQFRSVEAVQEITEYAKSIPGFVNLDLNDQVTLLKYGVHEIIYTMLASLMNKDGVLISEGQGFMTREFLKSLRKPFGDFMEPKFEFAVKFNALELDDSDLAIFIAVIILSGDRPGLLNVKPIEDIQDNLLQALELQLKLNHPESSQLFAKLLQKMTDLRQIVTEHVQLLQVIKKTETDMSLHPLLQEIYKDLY
Method in brief: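 GeneBLAzer PPARg UAS-bla HEK293H cells carrying a UAS-driven beta-lactamase reporter were plated at 3000 cells/well, preincubated 5 h at 37C, then given compound for 17 h at 37C; LiveBLAzer B/G FRET substrate was read after 1 h at room temperature.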

[5] = qHTS assay to identify small molecule antagonists of the peroxisome proliferator-activated receptor gamma (PPARg) signaling pathway - cell viability counter screen (AID 743194); also: nearly all actives have a fitted effect of over 55% in size
Method in brief: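 PPARg-UAS-bla HEK293H cells were plated, rested 5 h at 37 C, then treated with compounds plus rosiglitazone (50 nM final) for 17 h at 37 C; viability was then read by CellTiter-Glo luminescence after 30 min at room temperature.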

[6] = qHTS assay for small molecule agonists of the antioxidant response element (ARE) signaling pathway - cell viability counter screen (AID 743203; calls by dose curve; also: nearly all actives have a fitted effect of over 55% in size)
Method in brief: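 Viability counter screen: CellTiter-Glo luminescence, read after 30 min at room temperature, in ARE-bla HepG2 wells. Compound exposure lasted 16 h at 37C/5% CO2, following a 5 h pre-incubation of the cells after plating.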

[7] = qHTS assay for small molecule activators of the heat shock response signaling pathway - cell viability counter screen (AID 743209); also: nearly all actives have a fitted effect of over 50% in size
Method in brief: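 Cytotoxicity counter screen run in the same wells as the heat-shock bla reporter assay: HeLa HSE-bla cells, 5 h compound exposure at 37 C, viability read by CellTiter-Glo luminescence.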

[8] = qHTS assay for small molecule activators of the heat shock response signaling pathway (AID 743210; active = well fitted activation curve with a large enough effect in the signal ratio in the repeat runs, with a control signal flat, not every such curve was filed as active; the % refers to the signal ratio; also: series mostly up to about 63 µM)
Method in brief: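 Heat shock element–beta-lactamase HeLa reporter cells; qHTS with compounds for 5 h at 37 C; detection by FRET substrate fluorescence after 2.5 h at RT.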

[9] = qHTS assay to identify small molecule agonists of the peroxisome proliferator-activated receptor delta (PPARd) signaling pathway - cell viability counter screen (AID 743211); also: nearly all actives have a fitted effect of over 55% in size
Method in brief: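 PPARd-bla HEK293H cells (3000/well) were pre-incubated 5 h at 37 C, then exposed to compound for 17 h at 37 C. After 2 h with LiveBLAzer substrate, CellTiter-Glo was added to the same wells; luminescence read after 30 min at room temperature.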

[10] = target: Peroxisome proliferator-activated receptor delta (Homo sapiens) (UniProt Q03181); experiment: qHTS assay to identify small molecule agonists of the peroxisome proliferator-activated receptor delta (PPARd) signaling pathway (AID 743212; calls by dose curve)
Sequence of Peroxisome proliferator-activated receptor delta (Homo sapiens) (Q03181 whole entry, looked up): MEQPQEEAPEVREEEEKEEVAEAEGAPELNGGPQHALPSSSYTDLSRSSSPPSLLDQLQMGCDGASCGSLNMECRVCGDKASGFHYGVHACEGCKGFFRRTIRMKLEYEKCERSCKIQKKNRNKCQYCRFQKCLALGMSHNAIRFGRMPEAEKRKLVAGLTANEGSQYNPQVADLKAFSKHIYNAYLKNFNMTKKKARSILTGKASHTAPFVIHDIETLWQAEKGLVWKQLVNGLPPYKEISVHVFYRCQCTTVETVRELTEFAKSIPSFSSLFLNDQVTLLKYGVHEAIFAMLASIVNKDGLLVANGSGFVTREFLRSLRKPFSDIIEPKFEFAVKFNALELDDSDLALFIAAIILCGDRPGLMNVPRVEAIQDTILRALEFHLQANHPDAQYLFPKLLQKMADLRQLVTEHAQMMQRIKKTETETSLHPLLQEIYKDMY
Method in brief: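 Beta-lactamase reporter read by fluorescence (LiveBLAzer B/G FRET, 2 h, room temperature). Test agents, in DMSO, incubated at 37 C with PPARd-bla HEK293H cells.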

[11] = target: Peroxisome proliferator-activated receptor delta (Homo sapiens) (UniProt Q03181); experiment: qHTS assay to identify small molecule antagonists of the peroxisome proliferator-activated receptor delta (PPARd) signaling pathway (AID 743215; active = well fitted inhibition curve with a large enough effect in the signal ratio in the repeat runs, not every such curve was filed as active; the % refers to the signal ratio;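 also: cells stimulated with agonist L165041 at 300 nM final during compound exposure; series mostly up to about 62 µM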)
Method in brief: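 Agonist L165041 (300 nM final) added with compound to PPARd-bla HEK293H UAS-bla reporter cells; 17 h incubation at 37 C. Read-out: LiveBLAzer FRET substrate, 2 h at room temperature, fluorescence intensity.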

[12] = target: Bile acid receptor (Homo sapiens) (UniProt Q96RI1); experiment: qHTS assay to identify small molecule antagonists of the farnesoid-X-receptor (FXR) signaling pathway (AID 743217; active = well fitted inhibition curve with a large enough effect in the signal ratio in the repeat runs, not every such curve was filed as active; the % refers to the signal ratio)
Sequence of Bile acid receptor (Homo sapiens) (Q96RI1 whole entry, looked up): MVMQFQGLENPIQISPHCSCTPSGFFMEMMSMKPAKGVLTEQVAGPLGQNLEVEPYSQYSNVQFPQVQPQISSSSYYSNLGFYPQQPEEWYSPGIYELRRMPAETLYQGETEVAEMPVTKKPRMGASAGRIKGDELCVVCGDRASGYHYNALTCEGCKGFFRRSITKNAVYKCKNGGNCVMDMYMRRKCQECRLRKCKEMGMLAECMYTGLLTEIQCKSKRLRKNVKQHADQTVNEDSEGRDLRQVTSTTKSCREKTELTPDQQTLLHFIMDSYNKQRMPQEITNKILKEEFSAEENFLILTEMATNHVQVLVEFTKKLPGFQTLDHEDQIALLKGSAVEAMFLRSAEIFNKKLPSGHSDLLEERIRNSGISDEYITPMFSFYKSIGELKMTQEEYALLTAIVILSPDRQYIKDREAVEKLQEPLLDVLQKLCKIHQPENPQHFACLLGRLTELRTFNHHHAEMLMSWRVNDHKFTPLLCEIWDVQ
Method in brief: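 Antagonist mode: chenodeoxycholic acid at 50 uM final stimulates a UAS-driven beta-lactamase reporter in HEK 293T FXR-bla cells during 16 h, 37C compound exposure. Read-out is FRET substrate fluorescence after 2 h at room temperature.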

[13] = qHTS assay to identify small molecule agonists of the farnesoid-X-receptor (FXR) signaling pathway - cell viability counter screen (AID 743218); also: nearly all actives have a fitted effect of over 45% in size
Method in brief: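 Viability counter screen in the same wells: CellTiter-Glo luminescence, 30 min room-temperature incubation, measured after the beta-lactamase read. Cells were GeneBLAzer FXR-UAS-bla HEK 293T, compound-treated 16 h at 37C.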

[14] = target: Bile acid receptor (Homo sapiens) (UniProt Q96RI1); experiment: qHTS assay to identify small molecule agonists of the farnesoid-X-receptor (FXR) signaling pathway (AID 743220; active = well fitted activation curve with a large enough effect in the signal ratio in the repeat runs, not every such curve was filed as active; the % refers to the signal ratio)
Method in brief: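 FXR-UAS-bla HEK 293T cells carrying a UAS-driven beta-lactamase reporter were plated for 5 h at 37C/5% CO2, then exposed to DMSO-dissolved Tox21 10K compounds for 16 h at 37C. A LiveBLAzer B/G FRET substrate was loaded for 2 h at room temperature before fluorescence reading.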

[15] = qHTS assay to identify small molecule antagonists of the farnesoid-X-receptor (FXR) signaling pathway - cell viability counter screen (AID 743221; active = well fitted cell-killing curve with a large enough effect in the repeat runs, not every such curve was filed as active; also: nearly all actives have a fitted effect of over 50% in size)
Method in brief: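 GeneBLAzer FXR-UAS-bla HEK 293T cells, compound plus chenodeoxycholic acid (50 uM final), 16 h at 37 C. CellTiter-Glo added to the same wells after the beta-lactamase read; luminescence read after 30 min at room temperature as viability.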

[16] = target: Vitamin D3 receptor (Homo sapiens) (UniProt P11473); experiment: qHTS assay to identify small molecule agonists of the vitamin D receptor (VDR) signaling pathway (AID 743222; calls by dose curve)
Sequence of Vitamin D3 receptor (Homo sapiens) (P11473 whole entry, looked up): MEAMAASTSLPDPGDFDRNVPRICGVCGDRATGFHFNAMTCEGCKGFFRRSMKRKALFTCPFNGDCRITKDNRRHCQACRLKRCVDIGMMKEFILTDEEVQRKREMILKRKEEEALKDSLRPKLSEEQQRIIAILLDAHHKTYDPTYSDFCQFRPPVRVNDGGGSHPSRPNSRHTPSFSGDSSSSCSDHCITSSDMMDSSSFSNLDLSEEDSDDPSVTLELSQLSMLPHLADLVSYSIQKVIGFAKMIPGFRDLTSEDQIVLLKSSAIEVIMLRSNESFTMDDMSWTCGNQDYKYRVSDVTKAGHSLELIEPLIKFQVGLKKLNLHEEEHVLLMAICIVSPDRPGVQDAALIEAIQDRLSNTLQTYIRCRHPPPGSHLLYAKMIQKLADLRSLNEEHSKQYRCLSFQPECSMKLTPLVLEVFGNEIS
Method in brief: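 Agonist mode, beta-lactamase reporter: fluorescence from LiveBLAzer B/G FRET substrate (2 h, room temperature) read after 16 h compound treatment at 37 C of VDR-bla cells, which were pre-incubated 4 h after seeding.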

[17] = target: Vitamin D3 receptor (Homo sapiens) (UniProt P11473); experiment: qHTS assay to identify small molecule antagonists of the vitamin D receptor (VDR) signaling pathway (AID 743223; active = well fitted inhibition curve with a large enough effect in the signal ratio in the repeat runs, not every such curve was filed as active; the % refers to the signal ratio)
Method in brief: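 VDR-bla cells were treated with compound plus 3 nM final 1alpha,25-dihydroxyvitamin D3 for 16 h at 37C. Beta-lactamase reporter read by B/G FRET substrate fluorescence after 2 h at room temperature. qHTS format.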

[18] = target: Peroxisome proliferator-activated receptor gamma (Homo sapiens) (UniProt P37231); experiment: qHTS assay to identify small molecule agonists of the peroxisome proliferator-activated receptor gamma (PPARg) signaling pathway (AID 743094; active = well fitted activation curve with a large enough effect in the signal ratio in the repeat runs, not every such curve was filed as active; the % refers to the signal ratio)
Method in brief: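 Agonist activity was taken from a beta-lactamase reporter (FRET substrate, 1 h at room temperature) in HEK293H cells carrying a PPARg UAS-bla construct. Compounds in DMSO were incubated 17 h at 37C after a 5 h cell pre-incubation.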

[19] = qHTS assay for small molecule agonists of the antioxidant response element (ARE) signaling pathway (AID 743202; active = well fitted activation curve with a large enough effect in the signal ratio in the repeat runs, not every such curve was filed as active; the % refers to the signal ratio)
Method in brief: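 Following a 16 h, 37 C exposure of reporter HepG2 cells (ARE-driven beta-lactamase, 2,000 cells/well) to compounds, FRET substrate was applied for 2 h at room temperature and fluorescence intensity recorded.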

[20] = qHTS assay to identify small molecule antagonists of the peroxisome proliferator-activated receptor delta (PPARd) signaling pathway - cell viability counter screen (AID 743213); also: nearly all actives have a fitted effect of over 50% in size
Method in brief: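 Cytotoxicity counter screen: CellTiter-Glo luminescence read 30 min after addition, in the same wells as the reporter assay. There, PPARd UAS-bla HEK293H cells (3000/well) were treated 17 h at 37 C with compound and 300 nM L165041.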

Measured: Potency

CN1CCC(=C2c3ccccc3CC(=O)c3sccc32)CC1
not listed: [18] | [19] | [20]
inactive: all other assays above

COc1ccccc1OCC(O)CN1CCN(CC(=O)Nc2c(C)cccc2C)CC1 (stereo unspecified)
not listed: [4] | [7] | [11] | [12] | [13] | [14] | [17]
inactive: all other assays above

CCCCOCCOCCOCCCC
not listed: [4] | [11] | [15] | [16] | [17] | [19]
inactive: all other assays above

COc1ccc2c(c1)c(CC(=O)OCC(=O)O)c(C)n2C(=O)c1ccc(Cl)cc1
not listed: [4] | [8] | [10] | [11] | [12] | [14] | [15] | [17]
inactive: all other assays above

O=C(O)COc1nn(Cc2ccccc2)c2ccccc12
not listed: [6] | [11] | [12] | [14] | [15] | [16] | [17] | [18]
inactive: all other assays above

ClC(Cl)(Br)Br
not listed: [4] | [6] | [12] | [14]
inactive: all other assays above

COCCCOCCCOC
not listed: [4] | [11] | [19]
inactive: all other assays above

CC(C)(C)c1nnc(NS(=O)(=O)c2ccccc2)s1
not listed: [4] | [7] | [12] | [14] | [15] | [19]
inactive: all other assays above

O=C(O)Cc1ccc(CCNS(=O)(=O)c2ccc(Cl)cc2)cc1
not listed: [7] | [16] | [17] | [18]
inactive: all other assays above
